Experimental findings from PubChem BioAssay (NCATS) are described below.

The target of test [1] is Protein phosphatase 1D (Homo sapiens) (UniProt O15297). Nature of the test: RapidFire Mass Spectrometry qHTS Assay for Modulators of WT P53-Induced Phosphatase 1 (WIP1) (AID 1347424). Note: potency is the fitted concentration of half-maximal effect. Summed up: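 RapidFire MS readout of dephosphorylated VEPPL-S-QETFS product, with 1 uM isotope-labelled peptide standard. Reaction: 10 nM WIP1, 2 uM phosphopeptide substrate, 5 min, room temperature, after 1 h compound preincubation; stopped with 0.5% formic acid.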
Sequence of Protein phosphatase 1D (Homo sapiens) (O15297 whole entry, looked up): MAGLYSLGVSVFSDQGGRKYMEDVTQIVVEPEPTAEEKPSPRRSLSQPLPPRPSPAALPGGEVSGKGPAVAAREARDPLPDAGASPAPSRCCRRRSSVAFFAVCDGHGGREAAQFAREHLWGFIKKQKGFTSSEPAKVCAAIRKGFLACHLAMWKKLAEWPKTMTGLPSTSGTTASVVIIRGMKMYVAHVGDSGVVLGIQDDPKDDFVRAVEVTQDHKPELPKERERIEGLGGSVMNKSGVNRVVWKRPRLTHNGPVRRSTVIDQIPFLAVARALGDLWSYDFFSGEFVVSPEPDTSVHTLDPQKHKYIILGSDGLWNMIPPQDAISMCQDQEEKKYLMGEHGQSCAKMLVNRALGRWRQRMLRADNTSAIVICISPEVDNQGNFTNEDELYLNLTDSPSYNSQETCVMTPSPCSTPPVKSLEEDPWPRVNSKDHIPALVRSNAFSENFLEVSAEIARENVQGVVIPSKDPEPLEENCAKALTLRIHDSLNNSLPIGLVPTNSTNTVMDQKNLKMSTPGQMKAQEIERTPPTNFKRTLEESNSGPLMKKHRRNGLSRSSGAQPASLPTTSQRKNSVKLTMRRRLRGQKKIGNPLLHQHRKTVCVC

For test [2] the target is unchanged. Kind of test: Rhodamine-PBP qHTS Assay for Modulators of WT P53-Induced Phosphatase 1 (WIP1) (AID 1347425). The method, boiled down:
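5 nM WIP1 + 10 uM Rh-PBP, 50 mM Tris pH 7.5, 30 mM MgCl2, 1 mM TCEP, 0.1 mM EGTA, BSA; cpds pinned, 1 hr RT; + 10 uM phosphopeptide; fluorescence 1-min reads x 11 min; delta = f1 - f0.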
(In general: qHTS replaces the single test concentration by a dilution series.)

Test [3] in a line: Primary qHTS for inhibitors of La Crosse Virus (LACV) - induced cell death in SH-SY5Y cells (AID 1508616).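 Note: top concentration of the series differs between compounds; higher means more rescue of cells from virus-induced death.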 Summed up: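 Screening measures cell viability in LACV-infected SH-SY5Y cultures. Compound was added before virus (0.01 MOI), and ATP was detected by luminescence 6 days later.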
Test [4] addresses Calcium and integrin-binding protein 1 (Homo sapiens) (UniProt Q99828). Kind of test: Primary qHTS for Identification of Calcium Integrin Binding Protein 1 (CIB1) Competitor (AID 1508620).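 Note: GST tagged CIB1 binding a fluorescein labelled alphaIIb integrin peptide tracer; top concentration of the series differs between compounds.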 Summed up:
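Fluorescence polarization competition: GST-tagged CIB1 (1 uM final) preincubated with compound 15 min at room temperature, then FITC-labelled alphaIIb peptide (100 nM final) added. After 15 min at room temperature, polarization read at Ex 480/Em 540.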

Test [5] is described as follows: Primary qHTS for small molecule stabilizers of the endoplasmic reticulum resident proteome: Secreted ER Calcium Modulated Protein (SERCaMP) assay (AID 1508630). The method, boiled down: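 The SH-SY5Y reporter protocol was run at 3 concentrations up to 38.3 uM (primary) or 11 concentrations (follow-up): 16 h compound, 100 nM thapsigargin for 4 h, then extracellular luciferase luminescence.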

Test [6] is described as follows: A High-Content qHTS Against Drug Library for the Identification of Small Molecules that Inhibit DYT1 Early Onset Primary Dystonia-Associated Cell Pathology (AID 1645839; calls by dose curve; note: series mostly up to about 46 µM). The method, boiled down: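 Cells were seeded and left for 24 h, then dosed with compound alongside tetracycline induction of mutant EGFP-TorsinA. They were incubated for 48 h, fixed in 4% paraformaldehyde, permeabilized and imaged for mislocalization (%pathology) and cell count.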

A short description of test [7]: Primary qHTS for inhibitors of nuclear receptor binding SET domain protein 2 (NSD2) in an isogenic RCH-ACV NSD2 p.E1099K mutant (9B) (AID 1645876). Note: nearly all actives have a fitted effect of over 70% in size. Note: potency is the fitted concentration of half-maximal effect.
Test [8] is described as follows: Primary qHTS for inhibitors of nuclear receptor binding SET domain protein 2 (NSD2) in an RCH-ACV wild type WT cells (2C) (AID 1645877). Note: nearly all actives have a fitted effect of over 70% in size. Note: potency is the fitted concentration of half-maximal effect.
The target of test [9] is Cytochrome P450 2D6 (Homo sapiens) (UniProt P10635). Nature of the test: Cytochrome P450 family 2 subfamily D member 6 (CYP2D6) small molecule antagonists: luciferase biochemical (cell-free) qHTS assay (AID 1645840; active = well fitted curve in the direction sought with a large enough effect in the repeat runs; an effect the other way counts as inactive or inconclusive; note: nearly all actives have a fitted effect of over 55% in size; note: potency is the fitted concentration of half-maximal effect). Summed up:
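P450-Glo CYP2D6 system: proluciferin substrate converted by enzyme to luciferin, read by luminescence proportional to activity. Enzyme-substrate mix with compound 10 min at room temperature, then NADPH regeneration 1 h before detection reagent.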

Test [10] addresses Cytochrome P450 2C9 (Homo sapiens) (UniProt P11712). Nature of the test: Cytochrome P450 family 2 subfamily C member 9 (CYP2C9) small molecule antagonists: luciferase biochemical (cell-free) qHTS assay (AID 1645842; active = well fitted curve in the direction sought with a large enough effect in the repeat runs; an effect the other way counts as inactive or inconclusive; note: nearly all actives have a fitted effect of over 55% in size; note: potency is the fitted concentration of half-maximal effect). Summed up:
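P450-Glo CYP2C9 system: proluciferin substrate with enzyme in mix containing 0.4% BSA, 10 min at room temperature, then NADPH regeneration solution added and incubated 1 h at 37C. Detection reagent stopped reaction; luminescence read after 20 min as RLU.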

A short description of test [11]: Validation qHTS assay for inhibitors of Activation Induced Cytidine Deaminase (AID): UDG Counterscreen signal (AID 1347427). Summed up: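 Fluorescence at 560 nm excitation, 665 nm emission reports UDG signal after 250 mM NaOH (2x) addition and 30 min. Enzymes (AID 1 uM, UDG 2 U/mL, at 4/3x) preincubated 10 min with compound, then 4 h with 4x 250 nM DJC20/DJC23 substrate at room temperature.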

The target of test [12] is Calcium and integrin-binding protein 1 (Homo sapiens) (UniProt Q99828). Nature of the test: Validation qHTS for Identification of Calcium Integrin Binding protein 1 (CIB1) Competitor (AID 1508618). Summed up:
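Displacement of FITC-alphaIIb peptide (100 nM) from CIB1-GST (1 uM) is monitored by polarization in quantitative HTS format; buffer carries 5 mM CaCl2 and 125 mM NaCl at pH 7.4, incubations are at room temperature.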

“And” between values parts separate entries of the source, which are not always exact repeats. Equal values may be shown once. Records with an inconclusive call do not appear. The source made the active and inactive calls. Unless noted, calls come from the whole dose curve; as a rule, active = well fitted curve in the direction sought with a large enough effect; inconclusive = small, poorly fitted or top-dose-only effect, or another doubt; inactive = no such curve, though single readings can be large; an effect the other way counts as inactive or inconclusive. Peptide text beside a SMILES is read from it.

Sequence of Cytochrome P450 2C9 (Homo sapiens) (P11712 whole entry, looked up): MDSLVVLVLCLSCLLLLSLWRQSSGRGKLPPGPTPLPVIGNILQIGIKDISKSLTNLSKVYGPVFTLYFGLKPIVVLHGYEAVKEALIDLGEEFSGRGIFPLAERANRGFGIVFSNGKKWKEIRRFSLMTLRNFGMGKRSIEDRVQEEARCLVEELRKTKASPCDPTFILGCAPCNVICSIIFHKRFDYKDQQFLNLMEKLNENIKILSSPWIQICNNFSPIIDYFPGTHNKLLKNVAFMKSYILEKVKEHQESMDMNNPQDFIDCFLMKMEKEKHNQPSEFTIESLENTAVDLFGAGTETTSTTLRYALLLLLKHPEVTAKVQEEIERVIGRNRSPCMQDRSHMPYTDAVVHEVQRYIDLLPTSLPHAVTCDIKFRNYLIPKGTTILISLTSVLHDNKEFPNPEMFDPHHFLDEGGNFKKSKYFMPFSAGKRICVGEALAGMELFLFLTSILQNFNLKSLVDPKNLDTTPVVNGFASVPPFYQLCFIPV
Sequence of Calcium and integrin-binding protein 1 (Homo sapiens) (Q99828 whole entry, looked up): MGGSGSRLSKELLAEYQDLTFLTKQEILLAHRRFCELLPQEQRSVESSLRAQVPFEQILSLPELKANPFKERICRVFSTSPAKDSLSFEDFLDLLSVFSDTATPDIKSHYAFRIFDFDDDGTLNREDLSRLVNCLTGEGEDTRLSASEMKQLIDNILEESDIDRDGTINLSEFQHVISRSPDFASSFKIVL
Sequence of Cytochrome P450 2D6 (Homo sapiens) (P10635 whole entry, looked up): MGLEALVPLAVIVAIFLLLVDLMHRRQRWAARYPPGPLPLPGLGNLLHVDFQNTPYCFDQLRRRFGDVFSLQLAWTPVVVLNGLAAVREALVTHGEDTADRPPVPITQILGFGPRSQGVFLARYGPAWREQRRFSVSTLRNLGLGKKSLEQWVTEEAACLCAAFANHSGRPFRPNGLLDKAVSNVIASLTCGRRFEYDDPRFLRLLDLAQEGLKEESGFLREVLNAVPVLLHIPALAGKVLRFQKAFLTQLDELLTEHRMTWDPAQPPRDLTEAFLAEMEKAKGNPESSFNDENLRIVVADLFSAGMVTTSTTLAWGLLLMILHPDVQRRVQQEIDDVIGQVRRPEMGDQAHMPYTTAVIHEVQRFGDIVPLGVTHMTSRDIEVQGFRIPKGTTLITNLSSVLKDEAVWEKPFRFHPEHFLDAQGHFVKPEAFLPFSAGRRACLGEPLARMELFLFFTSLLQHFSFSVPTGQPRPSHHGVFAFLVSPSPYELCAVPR

`Nc1cccc2c1CN(C1CCC(=O)NC1=O)C2=O` (configuration not stated): the Potency entry in [1], in [3], in test [4], in [5], in test [6] and in test [7] was “inactive” in each case. The Potency result in test [8] is “inactive”. In addition, the result in test [2] was inactive.
In the case of `C=C(c1ccc(C(=O)O)cc1)c1cc2c(cc1C)C(C)(C)CCC2(C)C`, in [1], the Potency was 4.47 µM (active). Besides, the Potency entry in [3], in [4], in test [5], in test [9], in [7] and in test [8] was “inactive” throughout.
For the compound `Cc1ccc(C(=O)c2cc(O)c(O)c([N+](=O)[O-])c2)cc1`, the result in test [2] was inactive. Moreover, the Potency result in test [3], in [4], in [5] and in test [9] was “inactive” in each case. Moreover, in [10], the Potency was 5.49 µM (active).
For the compound `O=C(NC(Cc1cc(=O)[nH]c2ccccc12)C(=O)O)c1ccc(Cl)cc1` (configuration not stated), the Potency entry in test [1], in test [3], in [4], in [5], in test [6] and in test [9] was “inactive” in each case. For the same compound, the Potency entry in test [10], in test [7] and in test [8] was “inactive” in each case.
`CC(C)[C@H](N)C(=O)OCCOCn1cnc2c(=O)[nH]c(N)nc21`: in test [2], the compound was called inactive. In addition, the Potency entry in test [3], in [4], in [5], in [6], in [9] and in [10] was “inactive” each time. Further, the Potency result in [7] and in test [8] was “inactive” each time.
With `Cc1c(OCC(F)(F)F)ccnc1CS(=O)c1nc2ccccc2[nH]1` (configuration not stated), the call in test [2] and in [12] was inactive. The Potency entry in test [11], in [3], in test [4], in test [5] and in test [6] was “inactive” each time. The Potency in [9] was 389 nM (active) and 1.07 µM (active); in test [10], 15.5 µM (active) and 13.5 µM (active).
Regarding `COC(=O)[C@H](Cc1ccccc1)NC(=O)[C@@H](N)CC(=O)O` (H-Asp-Phe-OMe), the Potency entry in test [1], in test [3], in test [4], in test [5], in test [6] and in test [9] was “inactive” throughout. Further, the Potency result in test [10], in test [7] and in [8] was “inactive” in each case.
Take `CC(C)C[C@H](NC(=O)[C@H](Cc1ccccc1)NC(=O)c1cnccn1)B(O)O`: in [2], the call was inactive. In addition, the Potency result in test [3], in [4], in test [5], in test [6], in test [9] and in [10] was “inactive” throughout. Besides, the Potency in test [7] was 3.8 nM (active) and 5.2 nM (active) and 26.3 nM (active); in test [8] it was 3.8 nM (active) and 6.5 nM (active) and 18.6 nM (active).
For the compound `COC1=C(OC)C(=O)C(CCCCCCCCCCO)=C(C)C1=O`, the Potency entry in [1], in test [3], in [4] and in test [5] was “inactive” each time. In addition, the Potency in test [9] is 3.89 µM (active); in [10], 7.76 µM (active); in test [7], 11.9 µM (active) and 18.6 µM (active); in [8], 9.44 µM (active) and 18.6 µM (active).
Consider `Cn1c(NCCN(CCO)CCCc2ccc([N+](=O)[O-])cc2)cc(=O)n(C)c1=O`, for which the result in [2] was inactive. Moreover, the Potency result in test [3], in test [4], in [5], in test [6], in test [10] and in test [7] was “inactive” throughout. Further, in test [8], the Potency result is “inactive”.
